GALK inhibitor: inhibitors of human galactokinase; hit rate 0.007% among 270,000; Potency, µM (top dose mostly 57.5 µM), for inactives: at the highest dose activity change, negative = inhibition, actives largely listed as inhibitors; Purified GALK, Kinase-Glo residual ATP luminescence
Target sequence (P51570 whole entry, looked up): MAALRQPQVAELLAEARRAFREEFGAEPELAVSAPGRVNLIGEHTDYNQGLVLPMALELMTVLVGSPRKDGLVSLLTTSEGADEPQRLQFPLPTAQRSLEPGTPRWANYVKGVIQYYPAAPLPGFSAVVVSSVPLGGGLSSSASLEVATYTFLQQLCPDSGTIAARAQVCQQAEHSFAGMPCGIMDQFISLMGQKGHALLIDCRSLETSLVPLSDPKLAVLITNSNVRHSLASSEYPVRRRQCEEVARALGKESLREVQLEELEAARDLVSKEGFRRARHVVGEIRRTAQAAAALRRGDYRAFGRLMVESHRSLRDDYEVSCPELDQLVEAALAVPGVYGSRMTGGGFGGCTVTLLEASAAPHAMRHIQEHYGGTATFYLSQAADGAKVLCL
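GALK at 5 nM final was combined with compound, 35 uM ATP and 100 uM galactose in HEPES pH8.0 with MgCl2 and DTT. The reaction ran one hour at room temperature before luminescent ATP detection.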
GAA inhib: blocks human lysosomal alpha-glucosidase; purified human GAA, 4-MU-alpha-glucoside fluorescence; hit rate 0.005% among 200,000; Potency, µM (top dose mostly 76.9 µM), without a hit: at the highest dose activity change, negative = inhibition, usual class: inhibitors; AID 1466; P10253;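 further: plate controls were uninhibited enzyme wells for no effect and no-enzyme background for full effect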
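Activity normalized between no-enzyme (basal) and enzyme-only wells. Conditions: 4 nM human enzyme, 400 uM fluorogenic substrate, citrate/phosphate pH 5.0 with Tween-20, 20 min room temperature, compounds up to 77 uM.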
PKM2 activator: increases activity of human pyruvate kinase M2; P14618; purified PKM2, Kinase-Glo ATP luminescence, activation; response scale: 0% is enzyme alone, no compound; Potency, µM (doses to about 57.5 µM), without a hit: top-dose activation, most hits filed as activators; hit rate 0.34% among 260,000; further: nearly all actives have a fitted effect of over 55% in size
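Kinase-Glo luminescence reports ATP generated from ADP (0.1 mM) and PEP (0.5 mM) by purified hPK-M2 after 1 h at room temperature, pH 7.2 imidazole buffer; intermediate enzyme activity allows detecting inhibitors and activators.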
GAA spleen mod: lysosomal alpha-glucosidase (human) modulation. P10253. human spleen homogenate, 4-MU-alpha-glucoside fluorescence. Potency, µM (top dose mostly 79.9 µM), inactives show top-dose activity change, negative = inhibition, most hits filed as inhibitors. hit rate 0.006% among 240,000. AID 2112;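 further: 0% = enzyme with vehicle and -100% = no enzyme basal signal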
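Compounds were titrated against alpha-glucosidase in spleen homogenate at pH 5.0, with 1 mM 4-methylumbelliferyl substrate for 40 min at 37 C. Reactions were quenched with pH 10 NaOH/glycine and fluorescence measured.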
GAA glycogen mod: inhibitors or activators of human alpha-glucosidase glycogen cleavage | P10253 | recombinant GAA, glycogen substrate, Amplex Red glucose oxidase fluorescence | Potency, µM (top dose mostly 76.4 µM), inactives show at the top dose activity change, negative = inhibition, usual class: inhibitors | hit rate 0.38% among 300,000;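 further: 0% = full enzyme reaction and -100% = no-enzyme basal signal; the screen sought inhibitors and activators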
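Recombinant human alpha-glucosidase (4 nM final) hydrolysed bovine liver glycogen (30 ug) for 40 min at 37 C in pH 5.0 citrate/phosphate with 0.01% Tween-20. Released glucose detected by glucose oxidase/Amplex Red, Ex 573/Em 610 nm. Compounds up to 77 uM; AC50 from Hill fits.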
The depositor's hits bear a star; u = inconclusive; x = no result shown; [ ] = dose if it differs, or a comment. Only some compounds are listed: those with a hit (about 0.63% of all), similar ones and a draw of the others. The call rests on the fitted dose curve; in most records, active means well fitted curve in the direction sought with a large enough effect; inconclusive means small, poorly fitted or top-dose-only effect, or another doubt; inactive means no such curve, though single readings can be large; an effect the other way counts as inactive or inconclusive. Unless noted, on the % scale 0 is the no-effect control and ±100 the full control effect; potency means the concentration at half of the fitted maximal effect.

SMILES	GALK inhibitor	GAA inhib	PKM2 activator	GAA spleen mod	GAA glycogen mod
O=C(NC1CC1)C1=C[C@H](c2csc3ccccc23)C[C@H](OCCCCO)O1	-0.3%	x	6.9%	4.4%	-5.5%
CCOC(=O)c1cc(CC)sc1N1C(=O)CC(Sc2ccccc2C(=O)O)C1=O (centres undefined)	-2.4%	-11.1%	25.1µM*	-7.2%	u
COc1ccc(NC(=O)c2c(C)oc3ccc(O)c(CN4CCCCCC4)c23)cc1	x	x	x	x	-3.7%[76.3 µM]
O=C1NC(=O)c2cc(Br)cc3cccc1c23	-0.5%	0.3%	5.1%	-2.4%	4.7%
CC(C)Cn1c(=O)c2sccc2n2c(CCCC(=O)Nc3ccc(Cl)cc3)nnc12	x	x	x	x	13.5%[76.3 µM]
COc1cc(CN2CCNC(=O)C2CC(=O)N2CCCCO2)cc(OC)c1 (centres undefined)	-3.5%	-4.5%	8.4%	1.5%	u
O=c1c(OC2OC(CO)C(O)C(O)C2O)c(-c2ccc(O)c(O)c2)oc2cc(O)cc(O)c12 (centres undefined)	x	-0.8%[15.4 µM]	3.5%	-1.2%	12.6µM*
CCOC(=O)c1c(-c2ccc(C)o2)csc1NC(=O)CSc1nncs1	-2.5%	u	8.91µM*	9.1%	4.3%
O=C1CC(c2ccc(OCCCCCOc3ccc(C4CC(=O)NC4=O)cc3)cc2)C(=O)N1 (centres undefined)	2.4%	1.7%[15.4 µM]	14.1µM*	11.0%	0.1%
COCCCNC(=O)CCc1c(C)nc2cc(-c3ccc(Cl)cc3)nn2c1C	x	x	x	x	20.7%[76.3 µM]
COc1ccccc1NC(=O)CSc1nn2c(=O)c(C)nnc2s1	-1.0%	x	-2.1%	x	-4.5%[76.3 µM]
CS(=O)(=O)Cc1nc2ccccc2oc1=O	1.5%	-4.0%	6.1%	1.9%	5.58µM*
CC(=O)Nc1sc(N/N=C/c2ccccc2F)nc1-c1ccc(C)cc1	-1.5%	x	10µM*	0.7%	u
CCN(CC)c1ccc(CN(C(=O)Cc2coc3ccc(C)cc23)C2CCS(=O)(=O)C2)cc1 (centres undefined)	x	x	x	x	-13.0%[76.3 µM]
O=C/C(=C\Nc1ccc(Cl)cn1)c1nc2ccccc2o1	-0.3%	0.1%	1.3%	3.9%	2.0%
COc1ccc(/C=C/c2nc(C#N)c(N3CCCCC3)o2)cc1OC	x	x	x	x	-0.6%[76.3 µM]
Oc1cnn(-c2ccccc2)c1	0.2%	4.2%	-8.0%	5.2%	19.8µM*
Cc1ccc(NC(=O)CCC(=O)N2CCSc3ccccc32)cc1	x	x	x	x	-7.5%[76.3 µM]
COC(=O)c1cc(C)nc2c1C(=O)C(=O)C=C2N1CCOCC1	7.08µM*	x	-17.0%	x	0.0%[76.3 µM]
Cn1c(=O)n(C)c2cc(S(=O)(=O)Nc3ccccc3)ccc21	-4.4%	-2.9%	3.98µM*	-0.9%	-1.4%
O=C(Nc1cccc(C(F)(F)F)c1)c1ccc(Cn2cc(Br)cn2)o1	x	0.2%	15.4%	-5.8%	-5.6%
CC1=C(C(=O)N2CCCCC2)C(c2cccc(Cl)c2)n2c(nc3ccccc32)N1 (centres undefined)	x	x	x	x	6.4%[76.3 µM]
CCOc1ccccc1-c1noc(CSc2nnc(-c3ccccc3)n2-c2ccc(OC)cc2)n1	x	x	x	x	13.0%[76.3 µM]
CS(=O)(=O)Nc1ccc(C2=NN(C(=O)c3ccco3)C(c3ccccc3)C2)cc1 (centres undefined)	0.1%	2.3%	14.1µM*	6.7%	-2.0%
CCOC(=O)C1CCCN(c2c(C(=O)c3ccc(OCC)cc3)cnc3ccccc23)C1 (centres undefined)	x	x	x	x	11.2µM*
SMILES	GALK inhibitor	GAA inhib	PKM2 activator	GAA spleen mod	GAA glycogen mod
CC(=O)c1ccc(NC(=O)CCCc2nc(-c3cccc(C)c3)no2)cc1	x	x	x	x	13.7%[76.3 µM]
O=C(CCn1c(=O)c2cccn2c2cccnc21)N1CCN(c2ccccc2F)CC1	x	x	x	x	11.2%[76.3 µM]
Cc1nc(C)c(-c2csc(Nc3ccc(S(N)(=O)=O)cc3)n2)s1	-0.6%	x	-1.7%	x	0.1%[76.3 µM]
Cc1cc(NS(=O)(=O)c2ccccc2)cc(Cl)c1O	0.6%	-11.2%	15.8µM*	-2.3%	20µM*
COc1ccc2[nH]c3c4c(ccc3c2c1)C(=O)C=CC4=O	0.4%	x	1.26µM*	-1.0%	-9.9%
COc1ccccc1NC(=O)C1=C(C)NC(=O)NC1c1ccccc1[N+](=O)[O-] (centres undefined)	9.0%	-1.8%	25.1µM*	-1.6%	-26.0%
COc1ccc(S(=O)(=O)NCc2c(-c3ccccc3)noc2C)c(OC)c1	-2.6%	-0.3%	28.2µM*	-1.9%	1.5%
Oc1ccc(-c2csc(-c3ccccc3)n2)cc1O	2.9%	-2.2%	u	-8.3%	11.1µM*
Cc1ccc(C)c(CN2C(=O)c3ccccc3S(=O)(=O)c3ccc(C(=O)N(C)C4CCCCC4)cc32)c1	x	x	x	x	2.7%[76.3 µM]
O=C(c1ccc(Cn2cc(Cl)cn2)cc1)N1CCN(c2ccccc2)CC1	-0.3%	-1.6%	15.8µM*	-9.3%	1.3%
O=C1OCC(CO)(CO)N=C1NNc1ccc(Cl)c(Cl)c1	-2.0%	-5.3%	1.1%	4.3%	35.5µM*
CCCN1C(=O)/C(=C/c2ccc(C)o2)NC1=S	-0.8%	-1.2%	25.1µM*	-1.2%	2.8%
CCOC(=O)c1c(-c2ccco2)csc1N	5.1%	-8.7%	4.5%	-2.7%	-16.7%
O=C(O)c1cc(NCc2c(F)cccc2Cl)ccc1N1CCOCC1	2.6%	2.8%	2.0%	-6.6%	7.08µM*
CS(=O)(=O)N(CC(=O)NC1CCCCC1)Cc1ccc(F)cc1	-0.8%	4.7%	-1.6%	-1.3%	-14.5%
Cc1ccc(Nc2ccc(N)cc2S(=O)(=O)O)cc1	0.8%	-6.6%	2.8%	-2.8%	u
Cc1cccc(-n2nnnc2SCn2nnc3ccccc3c2=O)c1	5.9%	-4.2%	15.8µM*	0.1%	5.1%
Brc1ccc(C=Nc2ccc(Nc3ccccc3)cc2)s1	-0.9%	2.0%	-4.9%	-11.1%	8.91µM*
COC(=O)CN(c1ccc(C)cc1)S(=O)(=O)c1ccc2c(c1)n(C)c(=O)c(=O)n2C	3.2%	-2.7%	15.8µM*	0.4%	-1.9%
COC(=O)c1c(N2C(=O)CC(Sc3ccccc3C(=O)O)C2=O)sc2c1CCCC2 (centres undefined)	6.0%	1.8%	7.94µM*	5.1%	-4.5%
CC(=O)/C(=N/Nc1ccccc1)N1CCOCC1	-1.7%	-4.8%	-5.5%	-15.7%	10µM*
CN1CCc2nc(SCC(=O)Nc3ccc(OC(F)(F)F)cc3)c(C#N)c(-c3cccs3)c2C1	0.6%	-9.4%	-11.1%	8.0%	1.0%
Nc1nonc1N/N=C\c1ccccc1	9.7%	x	2.3%	0.2%	-24.1%

From PubChem
